The source made the active and inactive calls. Rule for the calls: active = hit-call score of the fitted dose curve at least 0.9, where 1 is the maximum; inactive = score below 0.9.
test: CCTE_Shafer_MEA_acute_cross_correlation_HWHM: CCTE's Neural Acute Assay for Cross Correlation at Half Width at Half Maximum, Shafer Lab (AID 2284026)
Method: CCTE_Shafer_MEA_acute assay is conducted using Axion Biosystems 48 well microelectrode array (MEA) plates and Maestro recording system. Each well of the MEA plate contains a grid of 16 microelectrodes embedded in the culture surface. Electrically active cells, such as neurons, can be cultured over the electrodes, and electrical activity in these cells can be recorded extracellularly. The spontaneous firing of neurons is captured from each electrode on a microsecond timescale providing both temporally and spatially precise data. […] The CCTE_Shafer_MEA_acute assay uses primary cultures of rat cortical neurons. As these cultures mature over time, neural networks develop functional activity and form cohesive networks in which electrical activity can be highly coordinated. Baseline 40-minute recordings are made on days post-plating 13 or 15, followed by a secondary 40-minute recording after chemical exposure.CCTE_Shafer_MEA_acute_cross_correlation_HWHM is a component of the CCTE_Shafer_MEA_acute assay. It measures the distance along the x-axis (phase lag) from the left half maximum height to the center of the cross-correlogram of action potential firing during a recording in a microelectrode array (MEA) using Axion Biosystems Maestro 768 channel amplifier with the AxIS adaptive spike detector. Smaller values indicate a narrower correlogram (greater synchrony). The recordings before and after chemical treatment are used to calculate a percent change in the half width at half maximum of the cross-correlogram in each well.Data from the assay component CCTE_Shafer_MEA_acute_cross_correlation_HWHM was analyzed into 1 assay endpoint. This assay endpoint, CCTE_Shafer_MEA_acute_cross_correlation_HWHM, was analyzed in the negative analysis fitting direction relative to DMSO as the negative control and baseline of activity. Using a type of functional reporter, gain or loss-of-signal activity can be used to understand electrical activity.
Spontaneous activity in the cortical cultures was recorded using an Axion Biosystems Maestro 768 channel amplifier and Axion Integrated Studios (AxIS) v1.8 (or later) software. The amplifier recorded from all channels simultaneously (gain = 1200 x; sampling rate = 12.5 kHz/channel): raw signals were filtered with a Butterworth band-pass filter (300-5000 Hz), which filters out slower local field potentials leaving only fast potentials, i.e., "spikes", arising from extracellular currents associated with action potentials (Pine 2006; Wheeler and Nam 2011). On-line spike detection of filtered signals was conducted with the AxIS adaptive spike detector, using a threshold of 8x the root mean squared (rms) noise on each channel. Any electrodes with rms noise levels greater than 5 uV were grounded (e.g., no data were recorded). Once grounded, an electrode was grounded for the duration of the experiment. All recordings were conducted at 37 C. Wells were deemed usable if on the day of the exposure >/= 10 electrodes were active (defined as >/= 5 spikes/min). On DIV 13 or 15, a minimum of three wells from one cortical culture preparation were treated with each compound (0.03-40 uM). Prior to recording baseline activity, each mwMEA plate was placed in the Maestro at 37 C and allowed to sit for 20 min while firing rates stabilized. Baseline activity (40 min) was recorded before the addition of each compound. An additional 40 min of spontaneous activity was recorded in the presence of each compound. Changes in network parameters relative to baseline were assessed following compound treatment.

SMILES	outcome	AC50
C=C(C)C(=O)[O][Sn]([CH2]CCC)([CH2]CCC)[CH2]CCC	inactive	–
CCOP(=S)(OCC)SCSP(=S)(OCC)OCC	–	32.7 µM (active)
CCCCCCCCc1ccc(O)cc1	–	9.18 µM (active)
O=C(Nc1ccc2[nH]ccc2c1)c1cc2cc(F)ccc2n1Cc1cccc(F)c1	inactive	–
O=C1C2(Cl)C3(Cl)C4(Cl)C(Cl)(Cl)C5(Cl)C3(Cl)C1(Cl)C5(Cl)C24Cl (stereo not drawn)	–	7.01 µM (active)
CC(C)(c1ccccc1)c1ccc(O)c(C(C)(C)c2ccccc2)c1	–	9.24 µM (active)
CCC(C)(C)c1ccc(O)c(C(C)(C)CC)c1	–	9.83 µM (active)
CC(C)(C)CC(C)(C)c1ccc(O)cc1	–	36.4 µM (active)
O=C(O)C(F)(F)C(F)(F)C(F)(F)C(F)(F)C(F)(F)C(F)(F)C(F)(F)C(F)(F)C(F)(F)C(F)(F)F	inactive	–
CCN1CCC2(CC1)COc1cc3c(cc12)N(C(=O)c1ccc(-c2ccc(-c4nnc(C)o4)cc2C)cc1)CC3	–	31.2 µM (active)
CC(=O)OC(c1ccccc1)C(Cl)(Cl)Cl (stereo not drawn)	–	24.9 µM (active)
CC(C)(C)c1cc(O)ccc1O	–	29.3 µM (active)
COC(=O)Cc1ccccc1	inactive	–
ClC1(Cl)C2(Cl)C3(Cl)C4(Cl)C(Cl)(Cl)C5(Cl)C3(Cl)C1(Cl)C5(Cl)C24Cl (stereo not drawn)	inactive	–
C[C@]12CCC(=O)C[C@@H]1CC[C@@H]1[C@@H]2CC[C@]2(C)[C@@H](O)CC[C@@H]12	–	33.3 µM (active)
CC(C)(OO)c1ccccc1	inactive	–
CC(=O)[O][Hg][c]1ccccc1	–	33.9 µM (active)
O=C(O)C(Cl)(Cl)Cl	inactive	–
